Drawing on ChEMBL document CHEMBL3988442, “University of Dundee, Small-Polar-MMV Screening Library” (2021), this text covers Percent Effect for 19 compounds.

Structures are written as SMILES.

The target of this assay is AMP-activated protein kinase, AMPK (Homo sapiens) (UniProt P54646+O43741+P54619+Q9UGJ0+Q9Y478+Q13131+Q9UGI9). Nature of the assay: AMP-dependent Kinase enzyme assay. An in vitro enzyme assay that detects ADP turnover that is directly proportional to AMPK activity. This uses naive AMPK that is activated during the assay with MK-8722. Type of assay: functional. The settings on record: 30 µM. Details: scale not given: direction of the effect not stated beside the values.
On to `Cc1cc(C2CCCN(C(=O)c3cnn(C)c3)C2)ccn1` (centres undefined), for which the Percent Effect is 10.9%. Next, `COC(=O)N1CCCN(C(=O)NCc2ccc(Cl)s2)CC1`: 4.69%.

Turning to `NC(=O)CN1CCCN(C(=O)c2ccn(-c3ccccc3)n2)CC1`, the Percent Effect was -1.01%. To `CCc1nnc(CN2CCN(C(=O)c3cc4ccccc4[nH]3)CC2)o1` belongs 2.79%; to `Cn1ncc2c(=O)[nH]c(CN3CCC(Cc4ccccc4)CC3)nc21`, -7.07%; to `COCCN1C(=O)CO[C@H]2CN(Cc3c[nH]nc3-c3ccccc3)C[C@@H]21`, 8.07%. Consider `CC(C(N)=O)S(=O)(=O)Cc1cc(Cl)c2c(c1)OCO2` (centres undefined), for which the Percent Effect was 1.18%. To `COc1ccc2cc(C(=O)N3CCCCC3CC(N)=O)[nH]c2c1` (centres undefined) belongs 7.25%; to `CC(C)c1nccn1C1CCCN(C(=O)c2cnc[nH]2)C1` (centres undefined), -5.59%.

On to `COc1ccc(C(=O)N2CCC(Nc3ccc(C)nn3)CC2)c(F)c1`, for which the Percent Effect amounted to 3.77%. As to `O=C(c1cnco1)N1C[C@@H]2CC[C@H](Oc3ccccc3F)[C@@H]2C1`, the Percent Effect came out at 3.39%. Next, `CN(C)C(=O)Cc1nc(CN2CCOC(Cn3cccn3)C2)cs1` (centres undefined): -0.58%; `Cc1ccoc1-c1nnc(CNCCn2cccn2)o1`: -3.87%. Next, `O=C(NCc1cnc2n1CCN(Cc1ccsc1)CC2)C1CCC1`: -0.353%; `Cc1ccc(C2CCCCCN2Cc2cn(C)nc2C)s1` (centres undefined): 0.0483%. Turning to `Cc1cccc(COC[C@H]2CC[C@H]3[C@H](CCN3C(=O)CC3CC3)O2)n1`, the Percent Effect was 7.31%. To `CC(Cn1cccn1)NC(=O)N(C)Cc1ccc(Cl)s1` (centres undefined) belongs -3.14%; to `Fc1ccc(-c2nnc(CN3CCOC(Cn4cncn4)C3)o2)cc1` (centres undefined), 1.39%. To `CCc1noc(C2CCCCN2C(=O)c2nnc3ccccc3n2)n1` (centres undefined) belongs -3.18%.
